In the library only some 1.6% were active in any assay of this set; here they are far more common.
KCNQ2 inh: KCNQ2 (rat) channel inhibition | O88943 | CHO-K1 KCNQ2, FluxOR thallium flux, 20 min; active compounds read low | B-score at 10 µM | actives 1.1% (n = 310,000);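 active = fluorescence ratio B-score at most minus 3 library SDs, with starting brightness B-score within 2 library SDs, cut at about -5.5 in these data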
Target sequence (O88943 whole entry, looked up): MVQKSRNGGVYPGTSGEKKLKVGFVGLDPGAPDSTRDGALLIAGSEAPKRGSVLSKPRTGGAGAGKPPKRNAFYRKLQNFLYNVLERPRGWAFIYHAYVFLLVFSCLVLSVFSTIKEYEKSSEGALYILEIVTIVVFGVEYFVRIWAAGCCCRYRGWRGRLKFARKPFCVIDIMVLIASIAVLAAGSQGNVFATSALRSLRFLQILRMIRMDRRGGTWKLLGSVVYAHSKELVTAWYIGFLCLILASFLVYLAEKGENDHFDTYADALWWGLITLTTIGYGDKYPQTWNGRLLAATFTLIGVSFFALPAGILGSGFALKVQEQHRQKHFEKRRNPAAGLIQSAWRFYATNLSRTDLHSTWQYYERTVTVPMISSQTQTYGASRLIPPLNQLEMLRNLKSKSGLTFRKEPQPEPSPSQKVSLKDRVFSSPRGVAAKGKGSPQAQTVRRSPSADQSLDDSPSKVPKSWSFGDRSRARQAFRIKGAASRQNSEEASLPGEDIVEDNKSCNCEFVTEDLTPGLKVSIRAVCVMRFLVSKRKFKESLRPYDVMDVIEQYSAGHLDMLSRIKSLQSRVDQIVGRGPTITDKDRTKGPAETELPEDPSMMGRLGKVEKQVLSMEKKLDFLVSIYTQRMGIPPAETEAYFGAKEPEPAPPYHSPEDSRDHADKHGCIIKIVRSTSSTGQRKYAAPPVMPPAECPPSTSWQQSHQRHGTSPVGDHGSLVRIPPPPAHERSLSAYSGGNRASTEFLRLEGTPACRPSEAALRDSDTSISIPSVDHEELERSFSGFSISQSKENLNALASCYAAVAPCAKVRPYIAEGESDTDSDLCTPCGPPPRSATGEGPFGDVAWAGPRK
KCNQ2 pot: enhances the rat KCNQ2 potassium channel; B-score at 10 µM; actives 0.54% (n = 310,000); O88943; CHO-K1 KCNQ2, FluxOR thallium flux fluorescence; active compounds read high;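 active = fluorescence ratio B-score at least 3 SD of library B-scores, with initial fluorescence B-score within 3 of them, cut at about 5.3 in these data; same plate scores as AID 2156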;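 also: B-score of peak minus minimum over baseline fluorescence ratio after K+ and Tl+ stimulus; positive B-score means potentiation of KCNQ2 with more thallium influx and brighter signal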
An asterisk follows results filed as active; i = inactive; nt = no result shown.

SMILES	KCNQ2 inh	KCNQ2 pot
COc1ccccc1C(=O)NCC(c1ccco1)N1CCc2ccccc21 (centres undefined)	-6.3*	-6.3
COc1ccc(/C=C(/C(=O)Nc2ccccc2C(=O)N2CCCC2)c2ccccc2)cc1	-6.61*	-6.61
CCC(=O)OCCNc1cc(Sc2nc3ccccc3s2)c2nonc2c1[N+](=O)[O-]	-7.54*	-7.54
Cc1ccc(S[C@@H](CCN2CC[C@H](C)CCC2=O)c2ccccc2)cc1	i	nt
CCOC(=O)C1CCN(C(=O)C2CCCN(c3ncnc4c3nc3n4CCCCC3)C2)CC1 (centres undefined)	i	1.42
CCCCn1c(N)c(N(CC(C)C)C(=O)CSCc2c(C)noc2C)c(=O)[nH]c1=O	i	nt
O=C(NNC(=O)c1ccccc1O)c1ccc(Cl)c(S(=O)(=O)N2CCc3ccccc32)c1	i	0.42
O=C(Nc1ccc2[nH]c(=S)sc2c1)c1ccccc1	i	15.5*
Cc1nnnn1/C(=C\c1ccccc1)C(=O)OCC(=O)NC(C)(C)C	i	nt
CC(C)Cc1nnc(NC(=O)CCc2c[nH]c3ccccc23)s1	i	nt
CSCCC(NC(=O)COc1ccccc1)C(=O)N1CCN(c2ccccc2O)CC1 (centres undefined)	-6.23*	-6.23
COc1ccc(N(C)S(=O)(=O)c2cccc(C(=O)NC3CCCCCC3)c2)cc1	i	nt
O=C(CCS(=O)(=O)c1ccccc1Cl)NCCC1=CCCCC1	i	nt
CC(NS(=O)(=O)c1cc2c3c(c1)CCC(=O)N3CCC2)c1ccccc1 (centres undefined)	i	1.18
COc1ccc(C2c3c(oc4ccc(Cl)cc4c3=O)C(=O)N2CCN2CCOCC2)cc1 (centres undefined)	-6.63*	-6.63
CC(C)c1ccc(OCc2ccc(C(=O)N3CCN(c4ccccn4)CC3)cc2)cc1	-7.5*	-7.5
CC(Nc1nc(-c2cccnc2)nc2ccccc12)c1ccc(F)cc1 (centres undefined)	i	nt
Cc1ccccc1NC(=O)CCCN1C(=O)C2CC=CCC2C1=O (centres undefined)	i	nt
CC1CCC2C(C1)OS(=O)(=O)NC2(C)C (centres undefined)	i	0.71
O=C(NC1CCCC1)c1cc2nc(-c3ccccc3)cc(-c3ccccc3)n2n1	i	nt
OC(CC#CCN1CCCC1)(c1ccccc1)c1ccccc1	i	nt
O=C(CCSCc1ccccc1F)N1CCN(c2ccccn2)CC1	i	nt
Cc1ccc([N+](=O)[O-])cc1NC(=O)CN(C1CCCCC1)S(=O)(=O)c1ccc(Cl)cc1	-7.87*	-7.87
O=C(O)CCn1c(SCCOc2ccccc2)nc2ccccc21	i	nt
CCc1ccc(-c2nc(CN3CCC(C(=O)NCCN(CC)c4ccccc4)CC3)c(C)o2)cc1	-6.52*	-6.52
SMILES	KCNQ2 inh	KCNQ2 pot
CC(OC(=O)CCCN=C1NS(=O)(=O)c2ccccc21)C(=O)NC1CCCCC1C (centres undefined)	i	0.13
CCOC(=O)N1CCN(CCC(=O)c2ccc(OC)cc2)CC1	i	nt
S=c1nc(NCc2cccc(Cl)c2)c2ccccc2[nH]1	i	nt
CC(CCN1CCN(c2ccccc2)CC1)c1ccccc1 (centres undefined)	i	0.49
CN(CCC#N)C(=O)COC(=O)c1ccc(CNS(=O)(=O)c2ccc(F)c(Cl)c2)cc1	i	0.49
CCOc1ccc(/C=C2\SC(=S)NC2=O)cc1OC	i	3.8
O=C(C[n+]1cc(Br)cc2ccccc21)c1ccc(Cl)cc1	-7.54*	-7.54
COc1ccc(-c2nc(CN(CC3CCC(=O)N3)C(C)C)c(C)o2)c(C)c1C (centres undefined)	-6.69*	-6.69
O=C(c1ccco1)N1CCN(Cc2cc(=O)c(OCc3ccccc3Cl)co2)CC1	i	0.8
Cc1ccc(C)c(NC(=O)CN(C)C(=O)c2cc([N+](=O)[O-])ccc2N2CCOCC2)c1	i	0.91
CCOC(=O)N1CCN(C(=O)c2cn(CC(C)C)c(=O)c3c2c2ccccc2n3C)CC1	i	nt
CC(=N\NC(=O)c1ccc([N+](=O)[O-])cc1)/C(=N/O)C(=O)Nc1ccccc1	-5.79*	-5.79
O=C(Nc1cccc(Cl)c1Cl)C1CCN(C(=O)c2cccs2)CC1	i	nt
O=C1CCN(CCc2ccccc2)CCN1[C@H](CSc1ccccc1)c1ccccc1	i	nt
CCN(c1ccccc1)S(=O)(=O)c1ccc(C(=O)N(CCN(C)C)c2nc3c(F)cc(F)cc3s2)cc1	i	nt
O=C(NC(=S)Nc1nc(-c2cccc3ccccc23)cs1)c1cc2ccccc2o1	i	8.25*
COc1ccc(-c2noc(CCCOc3ccc(Cl)cc3Cl)n2)cc1	i	nt
C=C1CCN([C@@H](Cc2ccccc2)C(=O)NCc2ccc(Cl)c(Cl)c2)S(=O)(=O)c2ccccc21	-6.18*	-6.18
COC(=O)c1ccc(OC)c(CN2CCCN(Cc3ccc(F)cc3)S2(=O)=O)c1	i	1.55
O=C(c1cccs1)N1CCCC(c2nc3c(nnn3Cc3ccccc3Cl)c(=O)[nH]2)C1 (centres undefined)	i	nt
CC(C#Cc1c([C@@H](C)Oc2ccccc2)nnn1Cc1ccccc1)Oc1ccccc1 (some centres undefined)	-6.34*	-6.34
O=C(Nc1cccc(C(F)(F)F)c1)c1cccnc1N1CCN(c2ccccc2)CC1	-7.04*	-7.04
Cc1nc(SC(C)C(=O)NCC2CCCO2)c2cc(-c3ccccc3)sc2n1 (centres undefined)	i	nt
Cc1cc(C)c2[nH]c(=O)c(C(c3nnnn3CC3CCCO3)N3CCCC(C)C3)cc2c1 (centres undefined)	-5.61*	-5.61
CCOC(=O)Cn1c2ccc(OC)cc2c2nc3ccccc3nc21	i	nt
SMILES	KCNQ2 inh	KCNQ2 pot
CN(CC(=O)NNC(=O)Cc1ccccc1F)S(=O)(=O)c1ccc(Cl)cc1	i	nt
CCn1cc(CN2CCC(n3nccc3NC(=O)C3CCCC3)CC2)cn1	i	0.06
c1ccc(-c2cc3c(N4CCN(c5ncccn5)CC4)ncnc3s2)cc1	i	nt
Cc1cc(C)c(Cn2c3ccccc3c3cnn(CC(=O)NCCN4CCOCC4)c(=O)c32)c(C)c1	i	1.57
CCCc1cc(-c2n[nH]c(=S)n2CC)cs1	i	0.01
O=C(NC1CCCC1)C(c1cccnc1)N(C(=O)c1csnn1)c1ccccc1Cl (centres undefined)	i	0.77
COc1cc(NC2=Nc3cccc4cccc2c34)cc(OC)c1OC	-6.03*	-6.03
COC(=O)C1=CN(c2ccc(F)cc2)C=C(C(=O)OC)C1c1ccc([N+](=O)[O-])cc1	i	nt
CCCCCCNc1nc(NCc2ccco2)nc(OCC)n1	-6.06*	-6.06
O=C(COc1cccc(C(F)(F)F)c1)NCC(c1ccco1)N1CCCCC1 (centres undefined)	-5.6*	-5.6
O=C(Nc1ccc([N+](=O)[O-])cn1)c1cc(-c2cccc(Br)c2)nc2ccccc12	i	nt
COc1cc(C(=O)NCC(=O)N/N=C/c2cccnc2)cc(OC)c1OC	i	nt
COc1ccc(Cl)cc1NC(=O)CCS(=O)(=O)c1ccc(C)cc1	i	nt
O=C(CCCCl)NC(=S)Nc1cc(C(F)(F)F)ccc1N1CCOCC1	i	0.03
COc1ccc(NC(=O)CNC(=O)C23CC4CC(CC(C4)C2)C3)c(OC)c1	i	nt
O=C(NCc1ccc(Cl)cc1)c1cc(=O)[nH]c2ccccc12	i	0.01
Cc1sc(NC(=O)C2CSC3(C)CCC(=O)N23)nc1-c1ccccc1 (centres undefined)	-6.86*	-6.86
O=C(NN1C(=O)/C(=C/c2ccc(O)cc2)SC1=S)c1ccccc1O	-5.96*	-5.96

From PubChem BioAssay
